# Results filed as inconclusive are left out. A number with no mark means an inactive call. Active and inactive are the calls of the source. Calls follow the shape of the dose curve; as a rule, active = well fitted curve in the direction sought with a large enough effect; inconclusive = small, poorly fitted or top-dose-only effect, or another doubt; inactive = no such curve, though single readings can be large; an effect the other way counts as inactive or inconclusive.
# Columns and labels:
# [1] = BET inhibitor-based combinations targeting novel dependencies in MECOM-rearranged (r) AML: SET-2 cell line (AID 2202231); details: SET-2 AML cells viability, CellTiter-Glo luminescence, 48 h; viability: stronger effect = lower value, concentration not given here; also: nearly all actives have a fitted effect of over 35% in size;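 as to viability: plate controls were DMSO treated cells for no effect and wells without cells for full effect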
# Summary of the method: (§1)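 Viability of cells (500 per well) is scored by luminescent CellTiter-Glo at 48 hr post-dosing. Eleven-point titrations are normalized to DMSO and empty controls and reduced to AUC values.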
# [2] = BET inhibitor-based combinations targeting novel dependencies in MECOM-rearranged (r) AML: OCI-AML3 cell line (AID 2202232); details: Potency: OCI-AML3 viability; also: nearly all actives have a fitted effect of over 35% in size
# Summary of the method: as §1
# [3] = BET inhibitor-based combinations targeting novel dependencies in MECOM-rearranged (r) AML: HNT-34 cell line (AID 2202234); also: nearly all actives have a fitted effect of over 35% in size
# Summary of the method: (§2)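 Using pin-tool transfer, drugs were added in 11 doses to cells (500/well), incubated 48 hr, and assessed with CellTiter-Glo. Z-AUC is a mean-centring transformation applied separately to each screened line.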
# [4] = BET inhibitor-based combinations targeting novel dependencies in MECOM-rearranged (r) AML: UCSD-AML1 cell line (AID 2202235); also: nearly all actives have a fitted effect of over 40% in size
# Summary of the method: as §2
# [5] = BET inhibitor-based combinations targeting novel dependencies in MECOM-rearranged (r) AML: AML-191 cell line (AID 2202236; also: nearly all actives have a fitted effect of over 35% in size)
# Summary of the method: as §1
# [6] = BET inhibitor-based combinations targeting novel dependencies in MECOM-rearranged (r) AML: AML-194 cell line (AID 2202237; also: nearly all actives have a fitted effect of over 40% in size)
# Summary of the method: as §1
# [7] = BET inhibitor-based combinations targeting novel dependencies in MECOM-rearranged (r) AML: MV-4-11 cell line (AID 2202233); also: nearly all actives have a fitted effect of over 45% in size
# Summary of the method: as §2
# Potency is read from the fitted curve at half-maximal effect.
smiles,measurement,setting,value
N=C1S/C(=C\c2ccc(-c3ccc4c(c3)C(=O)NC4=O)o2)C(=O)N1c1ccc(Br)cc1,viability,[1],117%
same,Potency,[2],inactive
same,Potency,[3],inactive
same,Potency,[4],inactive
same,Potency,[5],inactive
same,Potency,[6],inactive
CC[C@@H]1[C@H](F)C(=O)N[C@@H]1COc1nccc2cc(C(N)=O)c(OC)cc12,Potency,[1],14.8 µM (active)
same,Potency,[2],14.8 µM (active)
same,Potency,[3],11.8 µM (active)
same,Potency,[4],20.9 µM (active)
same,Potency,[5],14.8 µM (active)
same,Potency,[6],20.9 µM (active)
CCOC(=O)C1=C(C)NC(=S)NC1c1cccc(O)c1 (centres undefined),viability,[1],98.4%
same,Potency,[2],20.9 µM (active)
same,Potency,[3],18.6 µM (active)
C[C@@H]1CC(=O)Nc2cccc(-c3ccc4c(c3)c(-c3cnn(C)c3)nn4C)c2N1,Potency,[1],6.61 µM (active)
same,Potency,[2],6.61 µM (active)
same,Potency,[7],5.25 µM (active)
same,Potency,[4],2.63 µM (active)
same,Potency,[6],6.61 µM (active)
CN(C)C[C@@H]1CCn2cc(c3ccccc32)C2=C(C(=O)NC2=O)c2cn(c3ccccc23)CCO1,Potency,[1],8.33 µM (active)
same,Potency,[2],20.9 µM (active)
same,Potency,[7],0.417 µM (active)
same,Potency,[6],5.9 µM (active)
C=C1C(=CC=C2CCC[C@]3(C)[C@@H]([C@H](C)C=C[C@H](C)C(C)C)CC[C@@H]23)C[C@@H](O)C[C@@H]1O,Potency,[1],23.5 µM (active)
same,Potency,[7],16.6 µM (active)
same,Potency,[3],18.6 µM (active)
same,Potency,[4],inactive
same,Potency,[5],23.5 µM (active)
Cc1cnc(NC(=O)c2cc(Oc3cnc(C(=O)N(C)C)nc3)c3cc(C)oc3c2)cn1,viability,[1],126%
same,Potency,[7],inactive
same,Potency,[3],inactive
same,Potency,[4],inactive
same,Potency,[5],inactive
same,Potency,[6],inactive
CC[C@H]1OC(=O)[C@H](C)C(=O)[C@H](C)[C@@H](O[C@H]2O[C@H](C)C[C@H](N(C)C)[C@H]2O)[C@](C)(OC)C[C@@H](C)C(=O)[C@H](C)[C@H]2N(CCCCn3cnc(-c4cccnc4)c3)C(=O)O[C@]12C,viability,[1],101%
same,Potency,[2],inactive
same,Potency,[4],inactive
same,Potency,[5],inactive
same,Potency,[6],inactive
CN1CCN(c2ccc3nc(-c4cc(C(C)(C)C)c(OCCCC(=O)NCCCN=[N+]=[N-])c(C(C)(C)C)c4)[nH]c3c2)CC1,Potency,[1],10.5 µM (active)
same,Potency,[2],10.5 µM (active)
same,Potency,[5],9.34 µM (active)
same,Potency,[6],8.33 µM (active)
C#C[C@]1(O)CC[C@H]2[C@@H]3[C@H](C)CC4=C(CCC(=O)C4)[C@H]3CC[C@@]21C,viability,[1],111%
same,Potency,[2],16.6 µM (active)
same,Potency,[4],inactive
same,Potency,[5],inactive
same,Potency,[6],inactive
CN[C@@H](C)C(=O)N[C@H](C(=O)N1CCC[C@H]1c1nc(C(=O)c2ccc(F)cc2)cs1)C1CCCCC1,Potency,[1],16.6 µM (active)
same,Potency,[7],16.6 µM (active)
O=C(/C=C\n1cnc(-c2cc(C(F)(F)F)cc(C(F)(F)F)c2)n1)NNc1ccccn1,Potency,[1],0.934 µM (active)
same,Potency,[2],0.833 µM (active)
same,Potency,[4],0.468 µM (active)
same,Potency,[5],0.525 µM (active)
same,Potency,[6],0.417 µM (active)
O=C(O)c1ccccc1-c1ccc(/C=c2\sc3nc4cc(Br)cnc4n3c2=O)o1,viability,[1],92.3%
same,Potency,[2],inactive
same,Potency,[5],inactive
same,Potency,[6],inactive
C[C@@H](Nc1cc(F)cc(F)c1)c1cc(C(=O)N(C)C)cc2c(=O)cc(N3CCOCC3)oc12,viability,[1],109%
same,Potency,[2],5.9 µM (active)
same,Potency,[5],23.5 µM (active)
O=S(=O)(NCCNC/C=C/c1ccc(Br)cc1)c1cccc2cnccc12,Potency,[1],14.8 µM (active)
same,Potency,[7],14.8 µM (active)
CONC(=O)c1ccccc1Nc1cc(Nc2cc(C)nn2C(C)C)ncc1Cl,viability,[1],86.2%
same,Potency,[7],14.8 µM (active)
CCc1cc(/C(C)=N/OCc2ccc(C3CCCCC3)c(C(F)(F)F)c2)ccc1CN1CC(C(=O)O)C1,Potency,[1],16.6 µM (active)
same,Potency,[7],8.33 µM (active)
same,Potency,[3],inactive
same,Potency,[4],inactive
COc1cc2c(NC3CCN(C4CCCCC4)CC3)nc(N3CCCN(C(C)C)CC3)nc2cc1OCCCN1CCCCC1,viability,[1],109%
same,Potency,[7],7.42 µM (active)
CCC[C@H](NC(=O)[C@@H]1[C@H]2CCC[C@H]2CN1C(=O)[C@@H](NC(=O)[C@@H](NC(=O)c1cnccn1)C1CCCCC1)C(C)(C)C)C(=O)C(=O)NC1CC1,Potency,[1],0.263 µM (active)
same,Potency,[2],inactive
same,Potency,[6],inactive
Nc1nc2cc(-c3ccc4ncc(C(=O)N5CCOCC5)n4c3)ccc2o1,viability,[1],99.4%
same,Potency,[7],16.6 µM (active)
same,Potency,[3],16.6 µM (active)
same,Potency,[4],8.33 µM (active)
Nc1ncnc2nc(-c3ccc(N4CCOCC4)nc3)cc(-c3cccc(Br)c3)c12,viability,[1],91.6%
same,Potency,[7],8.33 µM (active)
Cn1cc(-c2nc(N[C@@H]3CCCC[C@@H]3N)c(F)c3c2C(=O)NC3)cn1,viability,[1],112%
same,Potency,[7],0.148 µM (active)
same,Potency,[3],2.35 µM (active)
CN(C)Cc1cccc(N=C(c2ccccc2)c2c(O)[nH]c3cc(C(N)=O)ccc23)c1,viability,[1],78%
same,Potency,[7],0.662 µM (active)
CCN(C)S(=O)(=O)Nc1ccc(F)c(C(=O)c2c[nH]c3ncc(-c4cnc(C5CC5)nc4)cc23)c1F,Potency,[1],18.6 µM (active)
same,Potency,[7],23.5 µM (active)
same,Potency,[3],4.17 µM (active)
same,Potency,[4],20.9 µM (active)
CC1(N)CCN(c2cccnc2NC(=O)c2nc(-c3ncccc3C(F)(F)F)cnc2N)CC1,viability,[1],101%
same,Potency,[7],7.42 µM (active)
same,Potency,[3],18.6 µM (active)

# Source: PubChem BioAssay (NCATS)
